{
  "source": "PubChem BioAssay (NCATS)",
  "key": {"[1]": {"test": "qHTS for Inhibitors of the Functional Ribonucleoprotein Complex (vRNP) of Lassa (LASV) Arenavirus: LASV Primary Screen - GLuc reporter signal (AID 1347082; calls by dose curve; tested in HEK293 reporter line; also: nearly all actives have a fitted effect of over 60% in size; also: potency is read from the fitted curve at half-maximal effect)"}, "[2]": {"test": "qHTS for Inhibitors of the Functional Ribonucleoprotein Complex (vRNP) of Lassa (LASV) Arenavirus: Viability assay - alamar blue signal for LASV Primary Screen (AID 1347083; calls by dose curve; tested in HEK293 reporter line; also: nearly all actives have a fitted effect of over 80% in size; also: potency is read from the fitted curve at half-maximal effect)"}, "[3]": {"test": "Cytotoxicity counterscreen for inhibitors of SARS-CoV-2 cell entry (AID 1645845); also: nearly all actives have a fitted effect of over 50% in size; also: potency is read from the fitted curve at half-maximal effect", "in_short": "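Counterscreen run in the same HEK293-ACE2 line as the pseudotyped-particle entry assay, without particles. Viability after 48 h at 37 C was read as ATP luminescence, scaled between cell-containing and cell-free wells.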"}, "[4]": {"test": "Primary qHTS to identify inhibitors of SARS-CoV-2 cell entry (AID 1645846); also: nearly all actives have a fitted effect of over 45% in size; also: potency is read from the fitted curve at half-maximal effect", "settings": "activity change, negative = inhibition: at 57.1 µM (top of the series) unless noted", "in_short": "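HEK293-ACE2 (Expi293F, stable hACE2), 1500 cells/well, o/n 37C; cpd 23 nL pin, 1 h; MLV-PP w/ SARS-CoV-2-S (Wuhan-Hu-1, Δ19 C-term); 48 h 37C; Bright-Glo luminescence; normalized vs S-PP and bald PP.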"}, "[5]": {"test": "Inducers of the Endoplasmic Reticulum Stress Response (ERSR) in human glioma: Validation (AID 504836; active = well fitted curve in the direction sought with a large enough effect; an effect the other way counts as inactive or inconclusive)", "in_short": "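Stably transfected U87-MG glioma cells carrying a GRP78-based luciferase sensor; 16 h compound incubation. Luminescence end-point read 10 min after Bright-Glo addition at room temperature.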"}, "[6]": {"test": "qHTS profiling of the MIPE4 collection as inhibitors of Plasmodium falciparum (3D7) proliferation (AID 743344; call rule not given here)", "settings": "P. falciparum 3D7 in erythrocytes, SYBR Green DNA fluorescence, 72 h; at 28.5 µM (top of the series) unless noted", "in_short": "(§1)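 Parasite DNA was quantified by SYBR Green I fluorescence (ex 485, em 535 nm) after overnight lysis in saponin/Triton buffer at room temperature. Cultures at 0.3% parasitemia and 2.5% hematocrit were first exposed to compound for 72 h at 37 C; signals were normalised to artemisinin (0.29 uM) and vehicle wells.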"}, "[7]": {"test": "qHTS profiling of the MIPE4 collection as inhibitors of Plasmodium falciparum (DD2) proliferation (AID 743345; call rule not given here)", "settings": "P. falciparum Dd2 in erythrocytes, SYBR Green DNA, 72 h; at 28.5 µM (top of the series) unless noted", "in_short": "as §1"}, "[8]": {"test": "qHTS profiling of the MIPE4 collection as inhibitors of Plasmodium falciparum (DD2) proliferation (Rep 2) (AID 743346; call rule not given here)", "settings": "P. falciparum Dd2 in erythrocytes, SYBR Green DNA, 72 h; at 28.5 µM (top of the series) unless noted", "in_short": "as §1"}, "[9]": {"target": "Nucleoprotein (Lymphocytic choriomeningitis virus (strain Armstrong)) (UniProt P09992)", "sequence (P09992 whole entry, looked up)": "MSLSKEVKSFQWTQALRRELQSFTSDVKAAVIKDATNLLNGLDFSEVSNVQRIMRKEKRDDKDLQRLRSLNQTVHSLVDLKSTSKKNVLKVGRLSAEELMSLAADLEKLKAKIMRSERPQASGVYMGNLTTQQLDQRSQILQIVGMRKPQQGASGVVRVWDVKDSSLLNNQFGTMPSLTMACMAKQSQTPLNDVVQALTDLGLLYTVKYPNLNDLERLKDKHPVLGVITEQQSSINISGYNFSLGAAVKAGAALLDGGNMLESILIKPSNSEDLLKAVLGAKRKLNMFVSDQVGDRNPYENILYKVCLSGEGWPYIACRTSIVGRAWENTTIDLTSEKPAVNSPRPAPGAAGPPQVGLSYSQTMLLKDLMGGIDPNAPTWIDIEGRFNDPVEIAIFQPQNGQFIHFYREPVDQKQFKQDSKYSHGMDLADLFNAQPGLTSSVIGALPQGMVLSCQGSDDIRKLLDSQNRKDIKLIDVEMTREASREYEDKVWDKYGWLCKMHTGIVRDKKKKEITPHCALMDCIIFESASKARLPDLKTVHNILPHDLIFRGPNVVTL", "test": "qHTS for Inhibitors of the Functional Ribonucleoprotein Complex (vRNP) of Lymphocytic Choriomeningitis Arenaviruses (LCMV): LCMV Primary Screen - GLuc reporter signal (AID 1347086)"}, "[10]": {"test": "Validation screen for inhibitors of Lassa infection (AID 463096)"}, "[11]": {"target": "Alpha-galactosidase (Coffea arabica) (UniProt Q42656)", "sequence (Q42656 whole entry, looked up)": "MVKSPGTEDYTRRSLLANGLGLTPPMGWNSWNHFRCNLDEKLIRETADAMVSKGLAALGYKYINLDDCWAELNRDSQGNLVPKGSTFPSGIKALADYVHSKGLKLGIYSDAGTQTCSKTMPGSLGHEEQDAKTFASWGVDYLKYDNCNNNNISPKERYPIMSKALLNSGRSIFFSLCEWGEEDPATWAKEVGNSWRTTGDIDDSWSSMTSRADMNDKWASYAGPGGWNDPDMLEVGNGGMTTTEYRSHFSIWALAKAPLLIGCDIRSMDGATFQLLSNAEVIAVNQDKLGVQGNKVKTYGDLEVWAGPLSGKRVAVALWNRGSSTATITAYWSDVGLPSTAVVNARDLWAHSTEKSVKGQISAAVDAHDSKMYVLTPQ", "test": "Counterscreen for Glucocerebrosidase Inhibitors: qHTS Assay for Coffee Bean alpha-Galactosidase at pH 4.5 (AID 957; active = well fitted curve in the direction sought with a large enough effect; an effect the other way counts as inactive or inconclusive)", "in_short": "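Quantitative HTS of compounds (0.7 nM to 77 uM) against coffee bean alpha-galactosidase at pH 4.5, measuring 4-methylumbelliferone fluorescence released from 80 uM substrate.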"}, "[12]": {"test": "Confirmatory qHTS to identify inhibitors of SARS-CoV-2 cell entry (AID 1645844)", "in_short": "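HEK293-ACE2, overnight seeding; cpd 1 h, 37C/5% CO2; + SARS-CoV-2-S MLV PP (Wuhan-Hu-1, ΔC19); 48 h; Bright-Glo luminescence. Data normalised to S PP and bald PP wells.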"}, "[13]": {"test": "VSVG counterscreen qHTS to identify inhibitors of SARS-CoV-2 cell entry (AID 1645847)", "in_short": "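Expi293F/hACE2 cells, overnight plating; cpd 1 h, 37C/5% CO2; + VSV-G PP (MLV pseudotyping), 48 h; supernatant removed, Bright-Glo luciferase read. Norm: VSV-G PP and bald PP wells.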"}, "[14]": {"target": "Cytochrome P450 3A4 (Homo sapiens) (UniProt P08684)", "sequence (P08684 whole entry, looked up)": "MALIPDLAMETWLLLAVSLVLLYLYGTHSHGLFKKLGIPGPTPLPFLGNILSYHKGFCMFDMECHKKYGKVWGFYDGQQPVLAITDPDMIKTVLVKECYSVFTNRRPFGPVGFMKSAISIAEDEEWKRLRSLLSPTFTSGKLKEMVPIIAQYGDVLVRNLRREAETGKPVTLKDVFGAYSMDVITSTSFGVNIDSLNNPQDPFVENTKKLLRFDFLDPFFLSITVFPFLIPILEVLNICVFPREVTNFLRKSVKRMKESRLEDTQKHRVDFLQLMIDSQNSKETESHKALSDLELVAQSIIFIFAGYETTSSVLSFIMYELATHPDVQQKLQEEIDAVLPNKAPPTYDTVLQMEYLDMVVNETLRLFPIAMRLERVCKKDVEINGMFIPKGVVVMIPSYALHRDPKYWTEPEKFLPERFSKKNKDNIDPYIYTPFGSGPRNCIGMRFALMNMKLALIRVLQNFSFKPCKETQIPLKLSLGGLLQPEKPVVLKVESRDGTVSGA", "test": "qHTS Assay for Activators of Cytochrome P450 3A4 (AID 885; active = well fitted curve in the direction sought with a large enough effect; an effect the other way counts as inactive or inconclusive)", "in_short": "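Human CYP3A4 dealkylates Luciferin-PPXE to luciferin, which luciferase detection converts to light. Substrate was at its KM (25uM), buffer 200mM KPO4, reaction 60 min at RT.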"}, "[15]": {"test": "S16 Schwann cell PMP22 intronic element firefly luciferase assay (AID 624032; active = well fitted curve in the direction sought with a large enough effect; an effect the other way counts as inactive or inconclusive)", "in_short": "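Rat S16 Schwann cells stably carrying firefly luciferase driven by a PMP22 intronic element, in 10% FBS, treated 24 h at 37 C. ONE-Glo luminescence normalized to PTC124 control and DMSO (0%); curves classed by r2, magnitude and activity.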"}},
  "note": "Results filed as inconclusive are left out. Entries that show only a call come without a potency. Calls of active or inactive are those of the source. Unless noted, calls follow the shape of the full dose curve.",
  "data": [
    {"smiles": "CNC(=O)c1c(F)cccc1Nc1nc(Nc2cc3c(cc2OC)CCN3C(=O)CN(C)C)nc2[nH]ccc12", "values": [
      {"measurement": "Potency", "setting": "[1]", "result": "inactive"},
      {"measurement": "Potency", "setting": "[2]", "result": "inactive"},
      {"measurement": "Potency", "setting": "[3]", "result": "inactive"},
      {"measurement": "Potency", "setting": "[4]", "result": "20 µM (active)"}
    ]},
    {"smiles": "CC(C)C[C@H](NC(=O)CNC(=O)c1cc(Cl)ccc1Cl)B1OC(=O)CC(CC(=O)O)(C(=O)O)O1", "note": "(some centres not stated)", "values": [
      {"measurement": "Potency", "setting": "[1]", "result": "7.69 µM (active)"},
      {"measurement": "Potency", "setting": "[2]", "result": "1.93 µM (active)"},
      {"measurement": "Potency", "setting": "[3]", "result": "0.891 µM (active)"},
      {"measurement": "activity change, negative = inhibition", "setting": "[4]", "result": -99.4, "unit": "%"}
    ]},
    {"smiles": "O=c1[nH]c(=O)n([C@H]2C[C@@H](O)[C@@H](CO)O2)cc1C=CBr", "values": [
      {"measurement": "outcome", "setting": "[5]", "result": "inactive"},
      {"measurement": "parasite growth, % of DMSO control", "setting": "[6]", "result": 139, "unit": "%"},
      {"measurement": "parasite growth remaining, % of DMSO control (lower = more inhibition)", "setting": "[7]", "result": 118, "unit": "%"},
      {"measurement": "parasite growth, % of control (lower = inhibition)", "setting": "[8]", "result": 157, "unit": "%"},
      {"measurement": "Potency", "setting": "[1]", "result": "inactive"},
      {"measurement": "Potency", "setting": "[2]", "result": "inactive"},
      {"measurement": "Potency", "setting": "[9]", "result": "inactive"}
    ]},
    {"smiles": "COc1cc(F)c(F)c(Nc2ccc(I)cc2F)c1NS(=O)(=O)C1(C[C@H](O)CO)CC1", "values": [
      {"measurement": "Potency", "setting": "[1]", "result": "inactive"},
      {"measurement": "Potency", "setting": "[2]", "result": "inactive"},
      {"measurement": "Potency", "setting": "[9]", "result": "inactive"},
      {"measurement": "Potency", "setting": "[4]", "result": "25.1 µM (active)"}
    ]},
    {"smiles": "CCN(CC)CCNC(=O)c1ccc2nc(-c3ccccc3)c(-c3ccc(CN4CCC(n5c(=O)[nH]c6ccccc65)CC4)cc3)nc2c1", "values": [
      {"measurement": "Potency", "setting": "[1]", "result": "34.3 µM (active)"},
      {"measurement": "Potency", "setting": "[2]", "result": "21.7 µM (active)"},
      {"measurement": "Potency", "setting": "[3]", "result": "5.62 µM (active)"},
      {"measurement": "Potency", "setting": "[4]", "result": "4.47 µM (active)"}
    ]},
    {"smiles": "CC=C(C)C(=O)O[C@H]1C(C)=C[C@]23C(=O)[C@@H](C=C(CO)[C@@H](O)[C@]12O)[C@H]1[C@@H](C[C@H]3C)C1(C)C", "values": [
      {"measurement": "parasite growth remaining, % of DMSO control (lower = more inhibition)", "setting": "[7]", "result": 78.2, "unit": "%"},
      {"measurement": "Potency", "setting": "[1]", "result": "inactive"},
      {"measurement": "Potency", "setting": "[2]", "result": "4.32 µM (active)"},
      {"measurement": "Potency", "setting": "[9]", "result": "inactive"}
    ]},
    {"smiles": "CN(C(Cc1ccc(OS(=O)(=O)c2cccc3cnccc23)cc1)C(=O)N1CCN(c2ccccc2)CC1)S(=O)(=O)c1cccc2cnccc12", "note": "(configuration not stated)", "values": [
      {"measurement": "Potency", "setting": "[1]", "result": "13.7 µM (active)"},
      {"measurement": "Potency", "setting": "[2]", "result": "21.7 µM (active)"},
      {"measurement": "Potency", "setting": "[3]", "result": "inactive"}
    ]},
    {"smiles": "C[C@]1(c2nc3c(C(N)=O)cccc3[nH]2)CCCN1", "values": [
      {"measurement": "Potency", "setting": "[1]", "result": "inactive"},
      {"measurement": "Potency", "setting": "[2]", "result": "2.73 µM (active)"},
      {"measurement": "Potency", "setting": "[9]", "result": "inactive"},
      {"measurement": "Potency", "setting": "[3]", "result": "inactive"},
      {"measurement": "activity change, negative = inhibition", "setting": "[4]", "result": -3.68, "unit": "%"}
    ]},
    {"smiles": "CN(C)C(=O)/N=N/C(=O)N(C)C", "values": [
      {"measurement": "Potency", "setting": "[10]", "result": "inactive"},
      {"measurement": "outcome", "setting": "[5]", "result": "inactive"},
      {"measurement": "Potency", "setting": "[1]", "result": "inactive"},
      {"measurement": "Potency", "setting": "[2]", "result": "inactive"},
      {"measurement": "Potency", "setting": "[9]", "result": "inactive"}
    ]},
    {"smiles": "O=C1c2ccccc2-c2n[nH]c3cccc1c23", "values": [
      {"measurement": "outcome", "setting": "[11]", "result": "inactive"},
      {"measurement": "outcome", "setting": "[5]", "result": "inactive"},
      {"measurement": "Potency", "setting": "[1]", "result": "inactive"},
      {"measurement": "Potency", "setting": "[2]", "result": "30.6 µM (active)"},
      {"measurement": "Potency", "setting": "[9]", "result": "inactive"},
      {"measurement": "Potency", "setting": "[3]", "result": "inactive"}
    ]},
    {"smiles": "COc1cc(Nc2ncc(F)c(Nc3ccc4c(n3)N(COP(=O)(O)O)C(=O)C(C)(C)O4)n2)cc(OC)c1OC", "values": [
      {"measurement": "Potency", "setting": "[1]", "result": "inactive"},
      {"measurement": "Potency", "setting": "[2]", "result": "2.43 µM (active)"},
      {"measurement": "Potency", "setting": "[3]", "result": "inactive"},
      {"measurement": "Potency", "setting": "[4]", "result": "inactive"}
    ]},
    {"smiles": "COC(=O)Nc1ccc(-c2nc(N3CCOCC3)c3cnn(C4CCN(Cc5cccnc5)CC4)c3n2)cc1", "values": [
      {"measurement": "Potency", "setting": "[1]", "result": "0.109 µM (active)"},
      {"measurement": "Potency", "setting": "[2]", "result": "0.153 µM (active)"},
      {"measurement": "Potency", "setting": "[12]", "result": "5.41 µM (active)"},
      {"measurement": "Potency", "setting": "[4]", "result": "6.31 µM (active)"},
      {"measurement": "Potency", "setting": "[13]", "result": "9.61 µM (active)"}
    ]},
    {"smiles": "CCC(C(=O)O)C1CCC(C)C(C(C)C(O)C(C)C(=O)C(CC)C2OC3(C=CC(O)[C@@]4(CC[C@](C)(C5CC[C@@](O)(CC)C(C)O5)O4)O3)C(C)CC2C)O1", "note": "(some centres not stated)", "values": [
      {"measurement": "Potency", "setting": "[14]", "result": "inactive"},
      {"measurement": "Potency", "setting": "[15]", "result": "0.361 µM (active)"},
      {"measurement": "Potency", "setting": "[1]", "result": "3.43 µM (active)"},
      {"measurement": "Potency", "setting": "[2]", "result": "4.85 µM (active)"},
      {"measurement": "Potency", "setting": "[9]", "result": "0.968 µM (active)"},
      {"measurement": "Potency", "setting": "[3]", "result": "inactive"}
    ]},
    {"smiles": "O=C(CCCCCCC(=O)Nc1cccnc1)NO", "values": [
      {"measurement": "Potency", "setting": "[1]", "result": "inactive"},
      {"measurement": "Potency", "setting": "[2]", "result": "19.3 µM (active)"},
      {"measurement": "Potency", "setting": "[9]", "result": "inactive"},
      {"measurement": "Potency", "setting": "[4]", "result": "inactive"}
    ]},
    {"smiles": "Nn1nnc2ccccc21", "values": [
      {"measurement": "outcome", "setting": "[11]", "result": "inactive"}
    ]},
    {"smiles": "NC/C=C\\C(=O)O", "values": [
      {"measurement": "outcome", "setting": "[11]", "result": "inactive"}
    ]}
  ]
}
